Tests used:
[1] = biological target: RAC-alpha serine/threonine-protein kinase (Homo sapiens) (UniProt P31749); details: at 0.1 µM
[2] = biological target: RAC-alpha serine/threonine-protein kinase (Homo sapiens) (UniProt P31749); details: at 1 µM
[3] = biological target: RAC-beta serine/threonine-protein kinase (Homo sapiens) (UniProt P31751); details: at 0.1 µM
[4] = biological target: RAC-beta serine/threonine-protein kinase (Homo sapiens) (UniProt P31751); details: at 1 µM
[5] = biological target: RAC-gamma serine/threonine-protein kinase (Homo sapiens) (UniProt Q9Y243); details: at 0.1 µM
RAC-gamma serine/threonine-protein kinase (Homo sapiens), sequence (Q9Y243 whole entry): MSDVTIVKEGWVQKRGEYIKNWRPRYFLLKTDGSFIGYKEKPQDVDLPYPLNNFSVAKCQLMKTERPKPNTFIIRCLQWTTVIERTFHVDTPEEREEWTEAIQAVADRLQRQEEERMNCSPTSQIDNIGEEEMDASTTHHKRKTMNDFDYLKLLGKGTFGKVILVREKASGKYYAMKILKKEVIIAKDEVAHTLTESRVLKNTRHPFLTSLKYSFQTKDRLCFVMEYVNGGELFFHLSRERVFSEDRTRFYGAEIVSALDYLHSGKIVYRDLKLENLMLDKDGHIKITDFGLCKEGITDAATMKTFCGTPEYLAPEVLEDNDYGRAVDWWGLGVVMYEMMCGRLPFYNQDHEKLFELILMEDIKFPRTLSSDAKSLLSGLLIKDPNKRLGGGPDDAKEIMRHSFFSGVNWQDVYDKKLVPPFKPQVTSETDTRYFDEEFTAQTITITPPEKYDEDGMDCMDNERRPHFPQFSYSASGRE

[6] = biological target: RAC-gamma serine/threonine-protein kinase (Homo sapiens) (UniProt Q9Y243); details: at 1 µM
[7] = biological target: G protein-coupled receptor kinase 6 (Homo sapiens) (UniProt P43250); details: at 0.1 µM
G protein-coupled receptor kinase 6 (Homo sapiens), sequence (P43250 whole entry, looked up): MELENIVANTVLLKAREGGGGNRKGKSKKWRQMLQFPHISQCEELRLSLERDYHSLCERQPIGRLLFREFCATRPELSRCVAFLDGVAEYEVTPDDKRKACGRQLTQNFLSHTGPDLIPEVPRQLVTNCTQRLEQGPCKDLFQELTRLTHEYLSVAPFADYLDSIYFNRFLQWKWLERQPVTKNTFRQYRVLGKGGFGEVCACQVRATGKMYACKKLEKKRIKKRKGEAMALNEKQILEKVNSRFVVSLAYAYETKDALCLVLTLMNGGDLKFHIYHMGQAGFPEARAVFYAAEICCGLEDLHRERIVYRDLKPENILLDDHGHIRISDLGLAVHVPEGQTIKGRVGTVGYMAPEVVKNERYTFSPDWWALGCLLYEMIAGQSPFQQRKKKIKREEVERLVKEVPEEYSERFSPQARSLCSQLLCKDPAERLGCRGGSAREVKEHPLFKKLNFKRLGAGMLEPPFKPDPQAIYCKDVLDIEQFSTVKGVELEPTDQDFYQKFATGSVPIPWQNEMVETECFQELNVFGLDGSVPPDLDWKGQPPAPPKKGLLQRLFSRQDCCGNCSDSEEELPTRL

[8] = biological target: G protein-coupled receptor kinase 6 (Homo sapiens) (UniProt P43250); details: at 1 µM
[9] = biological target: T1, Rhodopsin kinase GRK7 (Homo sapiens) (UniProt Q8WTQ7); details: at 0.1 µM
T1 sequence (whole entry): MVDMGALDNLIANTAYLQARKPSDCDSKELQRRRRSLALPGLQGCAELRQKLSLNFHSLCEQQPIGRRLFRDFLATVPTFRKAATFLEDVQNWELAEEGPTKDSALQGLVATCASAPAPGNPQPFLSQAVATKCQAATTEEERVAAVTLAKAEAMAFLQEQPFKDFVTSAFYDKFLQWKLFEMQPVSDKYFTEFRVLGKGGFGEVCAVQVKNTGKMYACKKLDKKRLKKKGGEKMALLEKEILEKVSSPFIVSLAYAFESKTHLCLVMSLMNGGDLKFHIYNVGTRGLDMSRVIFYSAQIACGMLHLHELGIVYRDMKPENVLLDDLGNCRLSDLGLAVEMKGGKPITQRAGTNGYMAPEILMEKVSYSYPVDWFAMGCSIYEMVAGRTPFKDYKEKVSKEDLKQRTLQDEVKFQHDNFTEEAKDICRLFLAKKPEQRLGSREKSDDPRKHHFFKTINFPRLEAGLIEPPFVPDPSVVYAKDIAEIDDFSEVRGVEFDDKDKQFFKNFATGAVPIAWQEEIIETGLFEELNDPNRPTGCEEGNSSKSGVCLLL

[10] = biological target: T1, Rhodopsin kinase GRK7 (Homo sapiens); details: at 1 µM

RAC-beta serine/threonine-protein kinase (Homo sapiens), sequence (P31751 whole entry): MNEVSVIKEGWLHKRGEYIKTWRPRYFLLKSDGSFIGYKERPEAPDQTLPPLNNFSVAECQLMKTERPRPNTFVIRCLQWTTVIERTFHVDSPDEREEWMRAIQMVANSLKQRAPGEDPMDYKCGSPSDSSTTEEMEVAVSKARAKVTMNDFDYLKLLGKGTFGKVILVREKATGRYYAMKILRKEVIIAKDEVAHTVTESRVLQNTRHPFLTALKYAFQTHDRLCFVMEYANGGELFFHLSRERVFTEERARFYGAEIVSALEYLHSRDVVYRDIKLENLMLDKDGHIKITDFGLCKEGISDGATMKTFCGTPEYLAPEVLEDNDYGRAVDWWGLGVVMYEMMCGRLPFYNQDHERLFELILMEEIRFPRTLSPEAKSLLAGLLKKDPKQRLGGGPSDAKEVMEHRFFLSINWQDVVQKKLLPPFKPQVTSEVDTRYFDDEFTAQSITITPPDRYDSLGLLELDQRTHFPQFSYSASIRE
RAC-alpha serine/threonine-protein kinase (Homo sapiens), sequence (P31749 whole entry): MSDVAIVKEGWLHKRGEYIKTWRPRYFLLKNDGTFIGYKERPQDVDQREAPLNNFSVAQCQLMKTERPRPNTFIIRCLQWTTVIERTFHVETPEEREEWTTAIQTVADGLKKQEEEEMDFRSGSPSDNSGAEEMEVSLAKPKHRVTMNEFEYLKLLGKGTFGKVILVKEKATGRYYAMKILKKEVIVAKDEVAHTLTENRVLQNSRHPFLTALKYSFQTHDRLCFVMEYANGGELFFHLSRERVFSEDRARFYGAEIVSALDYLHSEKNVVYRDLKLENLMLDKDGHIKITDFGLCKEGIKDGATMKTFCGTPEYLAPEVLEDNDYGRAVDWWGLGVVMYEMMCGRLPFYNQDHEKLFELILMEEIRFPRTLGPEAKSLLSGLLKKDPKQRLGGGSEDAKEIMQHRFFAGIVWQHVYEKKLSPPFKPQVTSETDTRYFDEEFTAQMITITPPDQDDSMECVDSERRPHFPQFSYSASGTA

SMILES: CCN1CCC(CC(=O)Nc2n[nH]c3nnc(-c4cccc(F)c4F)cc23)CC1
- inhibition [1]: 0.38%
- inhibition [2]: 0.44%
- inhibition [3]: -1.36%
- inhibition [4]: 0.79%
- inhibition [5]: -0.3%
- inhibition [6]: 3.08%
- inhibition [7]: 1.19%
- inhibition [8]: 2.16%
- inhibition [9]: 6.3%
- inhibition [10]: 3.7%

SMILES: CC(=O)Nc1cccc(C#Cc2cncnc2Nc2ccc(OCc3cccc(F)c3)c(Cl)c2)c1
- inhibition [1]: 0.35%
- inhibition [2]: 2.86%
- inhibition [3]: 1.58%
- inhibition [4]: 1.24%
- inhibition [5]: 0.94%
- inhibition [6]: 1.39%
- inhibition [7]: 0.81%
- inhibition [8]: -1.5%
- inhibition [9]: 3.04%
- inhibition [10]: -3.08%

SMILES: CCn1c(-c2nonc2N)nc2c(C#CC(C)(C)O)ncc(OC3CCNCC3)c21
- inhibition [1]: 70.1%
- inhibition [2]: 92.8%
- inhibition [3]: 85.2%
- inhibition [4]: 95.5%
- inhibition [5]: 74.7%
- inhibition [6]: 94.2%
- inhibition [7]: 4.09%
- inhibition [8]: 7.13%
- inhibition [9]: 7.74%
- inhibition [10]: 17%

SMILES: Nc1ncc(-c2cccc(S(N)(=O)=O)c2)c2scc(-c3ccc(F)c(Cl)c3)c12
- inhibition [1]: 0.6%
- inhibition [2]: 1.09%
- inhibition [3]: 0.29%
- inhibition [4]: 2.33%
- inhibition [5]: -0.27%
- inhibition [6]: 5.34%
- inhibition [7]: 0.4%
- inhibition [8]: -0.33%
- inhibition [9]: 6.15%
- inhibition [10]: 6.1%

SMILES: CC(C)COC(=O)c1ccc2c(c1)/C(=C/Nc1ccc(S(N)(=O)=O)cc1)C(=O)N2
- inhibition [1]: 1.6%
- inhibition [2]: 2.22%
- inhibition [3]: 0.67%
- inhibition [4]: 1.73%
- inhibition [5]: 1.5%
- inhibition [6]: 6.82%
- inhibition [7]: 1.33%
- inhibition [8]: 10.1%
- inhibition [9]: -4.26%
- inhibition [10]: 9.41%

SMILES: CN(C)CCOc1ccc(-c2nc(-c3ccncc3)c(-c3ccc4c(c3)CC/C4=N\O)[nH]2)cc1
- inhibition [1]: 0.74%
- inhibition [2]: 0.83%
- inhibition [3]: 1.02%
- inhibition [4]: 0.67%
- inhibition [5]: 1.29%
- inhibition [6]: 0.51%
- inhibition [7]: 3.13%
- inhibition [8]: 2.76%
- inhibition [9]: 1.71%
- inhibition [10]: 0.18%

SMILES: [O-][S+]1CCN(Cc2ccc(-c3ccc4ncnc(Nc5ccc(OCc6cccc(F)c6)c(Cl)c5)c4c3)o2)CC1
- inhibition [1]: 2.98%
- inhibition [2]: 0.19%
- inhibition [3]: 3.72%
- inhibition [4]: 3.57%
- inhibition [5]: 2.4%
- inhibition [6]: 2.54%
- inhibition [7]: 3.23%
- inhibition [8]: 4.79%
- inhibition [9]: 9.08%
- inhibition [10]: 2.57%

SMILES: CN1CCC(n2cnc(-c3ccc(F)cc3)c2-c2ccnc(Nc3ccccc3)n2)CC1
- inhibition [1]: 0.23%
- inhibition [2]: 1.05%
- inhibition [3]: 0.63%
- inhibition [4]: 0.8%
- inhibition [5]: 2.25%
- inhibition [6]: 5.43%
- inhibition [7]: 2.34%
- inhibition [8]: 2.65%
- inhibition [9]: 2.84%
- inhibition [10]: 6.42%

SMILES: FC(F)(F)c1cccc(-c2nn3ncccc3c2-c2ccnc(Nc3ccc4c(c3)OCCO4)n2)c1
- inhibition [1]: 0.59%
- inhibition [2]: 1.44%
- inhibition [3]: 2.75%
- inhibition [4]: 1.12%
- inhibition [5]: 1.47%
- inhibition [6]: 0.72%
- inhibition [7]: -1.22%
- inhibition [8]: -2.46%
- inhibition [9]: 1.8%
- inhibition [10]: 1.11%

SMILES: CCn1c(-c2nonc2N)nc2c(C#CC(C)(C)O)nc(OC[C@H](N)c3ccccc3)cc21
- inhibition [1]: 64.2%
- inhibition [2]: 90.4%
- inhibition [3]: 75.3%
- inhibition [4]: 92%
- inhibition [5]: 66.8%
- inhibition [6]: 91.7%
- inhibition [7]: 2.82%
- inhibition [8]: 5.48%
- inhibition [9]: 2.77%
- inhibition [10]: 15%

SMILES: CNC(=O)c1cncc(/C=C/c2ccccc2Cl)c1
- inhibition [1]: 0.07%
- inhibition [2]: 1.96%
- inhibition [3]: 0.21%
- inhibition [4]: 0.07%
- inhibition [5]: -0.57%
- inhibition [6]: 0.32%
- inhibition [7]: 1.74%
- inhibition [8]: 10.9%
- inhibition [9]: 2.3%
- inhibition [10]: 10.8%

SMILES: COc1cc(Nc2nccc(Nc3ccc4c(C)n[nH]c4c3)n2)cc(OC)c1OC
- inhibition [1]: 0.02%
- inhibition [2]: 1.09%
- inhibition [3]: 0.52%
- inhibition [4]: 1.19%
- inhibition [5]: 0.72%
- inhibition [6]: 1.18%
- inhibition [7]: -0.47%
- inhibition [8]: -4.13%
- inhibition [9]: 1.14%
- inhibition [10]: -1.95%

SMILES: CCCN(CCS(C)(=O)=O)Cc1ccc(-c2ccc3ncnc(Nc4ccc(OCc5cccc(F)c5)c(Cl)c4)c3c2)o1
- inhibition [1]: 0.19%
- inhibition [2]: 0.93%
- inhibition [3]: 1.03%
- inhibition [4]: 0.88%
- inhibition [5]: 0.64%
- inhibition [6]: 0.93%
- inhibition [7]: 5.12%
- inhibition [8]: 1.91%
- inhibition [9]: -0.29%
- inhibition [10]: 0.79%

SMILES: COc1ccc(-c2cc(-c3c[nH]nc3-c3ccccn3)ccn2)cc1
- inhibition [1]: 0.93%
- inhibition [2]: 1.5%
- inhibition [3]: 2.54%
- inhibition [4]: 1.95%
- inhibition [5]: 1.66%
- inhibition [6]: 1.52%
- inhibition [7]: 8.13%
- inhibition [8]: 8.91%
- inhibition [9]: 3.59%
- inhibition [10]: 6.26%

SMILES: CN1CCC(n2cnc(-c3ccc(F)cc3)c2-c2ccnc(N)n2)CC1
- inhibition [1]: 0.24%
- inhibition [2]: 0.29%
- inhibition [3]: 0.39%
- inhibition [4]: 0.66%
- inhibition [5]: 2.57%
- inhibition [6]: 2.05%
- inhibition [7]: 1.6%
- inhibition [8]: 2.25%
- inhibition [9]: 3.11%
- inhibition [10]: 5.7%

SMILES: CCN(CC)S(=O)(=O)c1ccc(OC)c(Nc2ncc(-c3ccccc3)o2)c1
- inhibition [1]: 0.87%
- inhibition [2]: -0.4%
- inhibition [3]: 0.37%
- inhibition [4]: 0.18%
- inhibition [5]: 2.3%
- inhibition [6]: -1.03%
- inhibition [7]: 1.87%
- inhibition [8]: -0.46%
- inhibition [9]: 3.17%
- inhibition [10]: -3.96%

SMILES: COc1ccc(CNC(=O)c2ccc(-c3cc(-c4nnc(C)o4)ccc3C)cc2)cc1
- inhibition [1]: 0.11%
- inhibition [2]: 0.4%
- inhibition [3]: 0.92%
- inhibition [4]: 1.2%
- inhibition [5]: 0.06%
- inhibition [6]: 0.12%
- inhibition [7]: 6.21%
- inhibition [8]: 16.4%
- inhibition [9]: 2.86%
- inhibition [10]: 10.6%

— ChEMBL document CHEMBL1961873, “Compounds: GSK PKIS; Assays: Nanosyn kinase panel” (2012)
